Assays:
Test in all cases: log2 ratio of Biotin-Ahx-Ub-VS probe labelling (fragment/DMSO); higher = less target engagement (more negative = stronger competition), active = hit call of the paper (q ≤ 0.05, log2 ratio ≤ -1)
Conditions in all cases: compound concentration: 200 uM; treatment time: 3 h
USP19 = target: T1, USP19 (UniProt O94966)
T1 sequence (whole entry): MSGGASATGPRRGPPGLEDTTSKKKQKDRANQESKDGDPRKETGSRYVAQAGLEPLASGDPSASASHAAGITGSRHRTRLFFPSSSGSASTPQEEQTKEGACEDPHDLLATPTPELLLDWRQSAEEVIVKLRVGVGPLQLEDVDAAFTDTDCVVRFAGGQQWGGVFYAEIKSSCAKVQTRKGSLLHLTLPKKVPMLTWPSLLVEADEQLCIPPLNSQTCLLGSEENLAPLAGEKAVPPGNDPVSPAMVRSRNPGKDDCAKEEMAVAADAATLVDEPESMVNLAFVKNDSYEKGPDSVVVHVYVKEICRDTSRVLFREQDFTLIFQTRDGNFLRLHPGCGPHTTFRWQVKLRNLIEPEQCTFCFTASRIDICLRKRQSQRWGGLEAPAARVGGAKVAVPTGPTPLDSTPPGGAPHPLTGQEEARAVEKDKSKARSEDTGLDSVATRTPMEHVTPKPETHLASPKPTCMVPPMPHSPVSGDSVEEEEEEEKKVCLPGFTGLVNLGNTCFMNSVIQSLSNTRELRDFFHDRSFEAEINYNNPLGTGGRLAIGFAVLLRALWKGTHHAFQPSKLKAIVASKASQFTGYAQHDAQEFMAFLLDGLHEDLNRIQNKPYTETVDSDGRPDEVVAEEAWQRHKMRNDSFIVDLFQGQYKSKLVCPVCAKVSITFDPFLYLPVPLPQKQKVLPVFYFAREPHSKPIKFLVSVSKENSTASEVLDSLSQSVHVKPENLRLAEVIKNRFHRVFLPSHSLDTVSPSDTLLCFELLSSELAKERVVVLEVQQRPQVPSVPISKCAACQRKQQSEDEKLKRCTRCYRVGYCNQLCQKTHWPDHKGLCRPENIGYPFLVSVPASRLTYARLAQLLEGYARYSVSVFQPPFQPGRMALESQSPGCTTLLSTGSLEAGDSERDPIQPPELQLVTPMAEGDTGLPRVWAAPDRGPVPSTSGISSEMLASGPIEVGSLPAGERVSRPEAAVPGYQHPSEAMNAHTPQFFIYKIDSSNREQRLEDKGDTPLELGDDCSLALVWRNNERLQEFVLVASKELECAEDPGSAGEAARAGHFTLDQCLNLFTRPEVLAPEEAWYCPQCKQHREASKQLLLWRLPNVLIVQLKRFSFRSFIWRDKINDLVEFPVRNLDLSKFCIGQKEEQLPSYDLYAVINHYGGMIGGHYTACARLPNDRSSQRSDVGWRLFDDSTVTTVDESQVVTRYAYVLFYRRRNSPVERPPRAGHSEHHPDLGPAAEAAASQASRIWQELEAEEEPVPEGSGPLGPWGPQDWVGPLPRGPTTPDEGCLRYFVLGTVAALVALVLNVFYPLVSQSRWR
Method in brief: (§1)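 Each value is an average log2 ratio of fragment to vehicle, tested by unpaired t-test. The underlying Spectronaut label-free quantities were global-median-normalised, and only proteins with ≥2 unique peptides were included. Triplicate HEK293T lysate samples (495 µg) were exposed to fragment at 200 µM or vehicle for 3 h, then to Biotin-Ahx-Ub-VS at 0.5 µM final for 1 h, before NeutrAvidin enrichment of labelled DUBs, LysC and trypsin digestion, and diaPASEF LC-MS/MS.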

USP24 = USP24 (UniProt Q9UPU5)
USP24, sequence (Q9UPU5 whole entry): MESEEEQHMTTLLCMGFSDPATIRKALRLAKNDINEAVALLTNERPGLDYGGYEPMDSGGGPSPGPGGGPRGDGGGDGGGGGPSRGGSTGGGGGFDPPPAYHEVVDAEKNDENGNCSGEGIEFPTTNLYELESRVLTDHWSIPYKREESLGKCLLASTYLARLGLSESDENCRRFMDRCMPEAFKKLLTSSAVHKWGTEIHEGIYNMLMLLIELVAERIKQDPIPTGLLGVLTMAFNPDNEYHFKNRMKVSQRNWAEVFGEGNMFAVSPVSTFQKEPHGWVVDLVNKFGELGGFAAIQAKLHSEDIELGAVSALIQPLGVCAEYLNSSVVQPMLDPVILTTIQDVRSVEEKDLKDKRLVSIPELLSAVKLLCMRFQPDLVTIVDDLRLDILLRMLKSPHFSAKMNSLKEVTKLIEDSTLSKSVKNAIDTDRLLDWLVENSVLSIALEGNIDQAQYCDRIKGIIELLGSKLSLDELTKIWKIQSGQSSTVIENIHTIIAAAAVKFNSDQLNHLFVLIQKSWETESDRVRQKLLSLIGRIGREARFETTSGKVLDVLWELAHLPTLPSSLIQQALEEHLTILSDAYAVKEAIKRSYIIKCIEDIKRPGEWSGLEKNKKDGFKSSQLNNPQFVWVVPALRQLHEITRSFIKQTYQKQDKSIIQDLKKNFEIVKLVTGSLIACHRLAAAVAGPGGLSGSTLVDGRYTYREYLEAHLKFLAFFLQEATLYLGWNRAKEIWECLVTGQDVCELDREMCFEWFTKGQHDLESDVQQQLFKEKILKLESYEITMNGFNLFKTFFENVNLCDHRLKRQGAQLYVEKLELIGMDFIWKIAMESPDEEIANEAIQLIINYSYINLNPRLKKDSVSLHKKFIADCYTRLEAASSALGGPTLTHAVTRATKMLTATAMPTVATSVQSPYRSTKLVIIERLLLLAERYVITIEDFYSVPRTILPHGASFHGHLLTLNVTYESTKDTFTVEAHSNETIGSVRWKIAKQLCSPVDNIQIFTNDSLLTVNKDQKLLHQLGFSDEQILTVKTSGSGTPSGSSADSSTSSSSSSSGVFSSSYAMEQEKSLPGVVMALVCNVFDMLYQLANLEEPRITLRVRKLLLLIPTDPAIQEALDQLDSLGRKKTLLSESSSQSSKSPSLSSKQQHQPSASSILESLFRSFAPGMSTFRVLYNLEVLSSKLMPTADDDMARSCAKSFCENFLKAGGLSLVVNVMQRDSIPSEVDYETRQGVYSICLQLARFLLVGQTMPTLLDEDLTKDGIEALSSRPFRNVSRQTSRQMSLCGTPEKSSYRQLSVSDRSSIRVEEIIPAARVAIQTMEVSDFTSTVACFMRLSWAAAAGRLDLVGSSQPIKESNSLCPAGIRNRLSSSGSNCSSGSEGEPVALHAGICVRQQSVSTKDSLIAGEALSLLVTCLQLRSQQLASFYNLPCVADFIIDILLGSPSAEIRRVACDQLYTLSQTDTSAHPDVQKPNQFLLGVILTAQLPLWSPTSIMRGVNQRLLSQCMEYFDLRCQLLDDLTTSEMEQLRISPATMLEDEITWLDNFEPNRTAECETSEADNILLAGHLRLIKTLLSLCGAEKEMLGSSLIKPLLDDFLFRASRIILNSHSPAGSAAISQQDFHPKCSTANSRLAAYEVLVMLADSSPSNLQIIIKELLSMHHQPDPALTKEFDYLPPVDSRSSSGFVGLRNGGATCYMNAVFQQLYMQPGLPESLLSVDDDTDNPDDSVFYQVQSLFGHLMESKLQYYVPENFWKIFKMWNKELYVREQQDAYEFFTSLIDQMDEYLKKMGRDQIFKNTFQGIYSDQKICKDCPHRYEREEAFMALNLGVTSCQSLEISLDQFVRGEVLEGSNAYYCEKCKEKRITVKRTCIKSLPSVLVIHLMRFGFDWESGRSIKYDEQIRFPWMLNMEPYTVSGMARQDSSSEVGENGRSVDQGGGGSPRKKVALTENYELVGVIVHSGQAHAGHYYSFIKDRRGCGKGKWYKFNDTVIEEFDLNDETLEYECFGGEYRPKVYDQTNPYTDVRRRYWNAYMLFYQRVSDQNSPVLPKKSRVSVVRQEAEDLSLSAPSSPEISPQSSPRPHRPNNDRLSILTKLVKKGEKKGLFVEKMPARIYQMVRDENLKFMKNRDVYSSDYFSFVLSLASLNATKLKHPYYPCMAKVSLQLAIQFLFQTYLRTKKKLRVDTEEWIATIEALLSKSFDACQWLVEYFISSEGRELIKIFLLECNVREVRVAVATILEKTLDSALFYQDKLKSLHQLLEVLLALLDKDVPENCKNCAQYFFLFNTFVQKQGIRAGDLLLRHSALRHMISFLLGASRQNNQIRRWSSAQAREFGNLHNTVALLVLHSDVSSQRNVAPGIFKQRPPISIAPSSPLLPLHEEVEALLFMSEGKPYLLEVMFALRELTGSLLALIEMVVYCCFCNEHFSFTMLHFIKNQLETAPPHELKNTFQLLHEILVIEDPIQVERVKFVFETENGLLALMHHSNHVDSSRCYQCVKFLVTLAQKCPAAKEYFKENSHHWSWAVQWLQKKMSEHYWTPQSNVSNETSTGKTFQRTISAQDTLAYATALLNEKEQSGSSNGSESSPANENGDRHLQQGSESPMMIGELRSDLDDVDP
Method in brief: as §1

USP25 = target: T2, USP25 (UniProt Q9UHP3)
T2 sequence (whole entry): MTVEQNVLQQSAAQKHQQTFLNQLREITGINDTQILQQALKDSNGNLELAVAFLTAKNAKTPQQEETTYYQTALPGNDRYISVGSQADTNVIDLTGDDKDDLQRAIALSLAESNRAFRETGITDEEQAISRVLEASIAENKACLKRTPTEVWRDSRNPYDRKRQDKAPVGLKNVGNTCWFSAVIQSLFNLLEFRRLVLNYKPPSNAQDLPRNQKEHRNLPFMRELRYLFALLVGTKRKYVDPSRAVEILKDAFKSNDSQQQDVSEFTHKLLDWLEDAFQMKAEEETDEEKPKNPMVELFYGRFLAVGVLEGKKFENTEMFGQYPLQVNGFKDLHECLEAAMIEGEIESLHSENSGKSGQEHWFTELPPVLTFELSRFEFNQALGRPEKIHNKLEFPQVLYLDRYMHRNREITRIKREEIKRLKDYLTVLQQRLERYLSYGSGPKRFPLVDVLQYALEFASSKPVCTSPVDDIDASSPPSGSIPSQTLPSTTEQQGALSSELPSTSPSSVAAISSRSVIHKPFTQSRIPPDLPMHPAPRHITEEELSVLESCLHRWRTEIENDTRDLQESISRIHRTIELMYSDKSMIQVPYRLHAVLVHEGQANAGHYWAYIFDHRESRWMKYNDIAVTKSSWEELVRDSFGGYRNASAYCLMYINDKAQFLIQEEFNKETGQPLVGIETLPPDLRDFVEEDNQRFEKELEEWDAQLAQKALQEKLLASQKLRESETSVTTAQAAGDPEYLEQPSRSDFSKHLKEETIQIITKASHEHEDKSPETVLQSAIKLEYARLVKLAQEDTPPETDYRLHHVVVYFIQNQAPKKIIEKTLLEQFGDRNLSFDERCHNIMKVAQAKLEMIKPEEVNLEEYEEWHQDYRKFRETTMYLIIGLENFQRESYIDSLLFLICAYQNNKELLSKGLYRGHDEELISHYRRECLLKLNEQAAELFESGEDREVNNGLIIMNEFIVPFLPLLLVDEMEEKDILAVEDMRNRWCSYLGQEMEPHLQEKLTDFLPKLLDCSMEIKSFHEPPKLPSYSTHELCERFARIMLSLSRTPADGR
Method in brief: as §1

USP28 = target: T3, USP28 (UniProt Q96RU2)
T3 sequence (whole entry): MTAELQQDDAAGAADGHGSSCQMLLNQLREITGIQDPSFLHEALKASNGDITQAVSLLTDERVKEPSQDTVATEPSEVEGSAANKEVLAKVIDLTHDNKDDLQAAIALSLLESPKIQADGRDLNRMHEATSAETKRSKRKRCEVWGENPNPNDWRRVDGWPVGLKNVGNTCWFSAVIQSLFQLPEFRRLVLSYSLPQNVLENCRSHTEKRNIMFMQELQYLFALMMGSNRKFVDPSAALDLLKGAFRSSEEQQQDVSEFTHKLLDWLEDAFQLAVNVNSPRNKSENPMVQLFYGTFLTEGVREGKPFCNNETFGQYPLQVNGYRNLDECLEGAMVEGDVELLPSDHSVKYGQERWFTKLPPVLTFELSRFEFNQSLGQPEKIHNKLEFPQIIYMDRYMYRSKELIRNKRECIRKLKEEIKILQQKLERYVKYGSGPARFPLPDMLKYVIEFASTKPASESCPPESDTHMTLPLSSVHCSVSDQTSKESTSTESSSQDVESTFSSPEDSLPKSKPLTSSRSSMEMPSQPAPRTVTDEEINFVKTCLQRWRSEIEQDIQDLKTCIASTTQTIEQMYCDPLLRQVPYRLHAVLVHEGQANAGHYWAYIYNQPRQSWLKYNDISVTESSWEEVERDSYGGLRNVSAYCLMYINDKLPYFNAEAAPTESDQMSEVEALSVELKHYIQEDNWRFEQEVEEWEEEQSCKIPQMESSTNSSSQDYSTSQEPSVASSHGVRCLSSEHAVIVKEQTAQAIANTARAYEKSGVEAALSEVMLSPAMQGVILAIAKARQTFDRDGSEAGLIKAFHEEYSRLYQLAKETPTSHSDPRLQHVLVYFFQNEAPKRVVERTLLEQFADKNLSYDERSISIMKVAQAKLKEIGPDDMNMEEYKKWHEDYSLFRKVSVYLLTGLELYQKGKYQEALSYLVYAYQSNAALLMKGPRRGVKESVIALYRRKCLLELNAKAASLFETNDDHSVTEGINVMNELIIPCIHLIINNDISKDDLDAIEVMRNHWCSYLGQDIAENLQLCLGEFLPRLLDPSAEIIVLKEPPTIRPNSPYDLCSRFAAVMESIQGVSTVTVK
Method in brief: as §1

Measured: log2 ratio of Biotin-Ahx-Ub-VS probe labelling

CC(NC(=O)CCl)c1cccc(Cl)c1 (centres undefined)
inactive: USP19 -0.35 | USP24 -0.342 | USP25 -0.639 | USP28 -0.845
